TGFb inhibitor: blocks TGF-b signaling | HepG2 CAGA-GFP TGF-b/SMAD3 reporter, GFP fluorescence, 18 h; TGF-beta stimulated, 500 pg/mL final | actives 1.2% (n = 410,000) | AID 588855 | Potency, µM (top dose mostly 46.1 µM), inactives show top-dose activity, negative = inhibition, most hits filed as inhibitors; also: potency is read from the fitted curve at half-maximal effect; % is scaled to controls: 0 for no effect and ±100 for the full control effect; nearly all actives have a fitted effect of over 65% in size
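Inhibition of TGF-beta-driven CAGA-GFP reporter expression in HEPG2 cells is measured by cellular GFP fluorescence after 18 h stimulation with 500 pg/mL recombinant TGF-beta in 1% FBS medium at 37 degrees C.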
TDP1 block: TDP1 (human) enzyme inhibition; actives 0.28% (n = 350,000); Q9NUW8; recombinant TDP1, AlphaScreen DNA substrate cleavage; Potency, µM (series often up to 130 µM), for inactives: at the top dose activity change, negative = inhibition, hits mostly inhibitors; also: potency is read from the fitted curve at half-maximal effect; % is scaled to controls: 0 for no effect and ±100 for the full control effect; nearly all actives have a fitted effect of over 40% in size
Target sequence (Q9NUW8 whole entry, looked up): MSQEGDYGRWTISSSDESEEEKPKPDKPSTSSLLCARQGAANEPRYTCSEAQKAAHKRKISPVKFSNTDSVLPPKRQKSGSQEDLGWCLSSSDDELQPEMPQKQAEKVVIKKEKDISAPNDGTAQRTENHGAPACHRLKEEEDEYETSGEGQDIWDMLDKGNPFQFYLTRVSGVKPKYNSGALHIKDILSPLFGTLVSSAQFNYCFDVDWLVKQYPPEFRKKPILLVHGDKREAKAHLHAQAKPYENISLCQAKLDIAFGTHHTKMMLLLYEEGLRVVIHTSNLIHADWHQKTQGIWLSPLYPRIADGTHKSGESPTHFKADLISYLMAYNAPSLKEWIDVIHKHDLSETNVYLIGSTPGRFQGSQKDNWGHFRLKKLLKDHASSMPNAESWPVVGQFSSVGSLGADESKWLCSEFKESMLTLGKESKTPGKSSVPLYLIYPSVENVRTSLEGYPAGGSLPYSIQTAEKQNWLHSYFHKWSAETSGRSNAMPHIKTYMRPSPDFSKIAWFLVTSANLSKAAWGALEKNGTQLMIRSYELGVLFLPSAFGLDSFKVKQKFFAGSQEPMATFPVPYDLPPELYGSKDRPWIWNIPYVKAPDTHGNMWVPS
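Here, a 5' biotin and 3' phosphotyrosine-FITC DNA oligonucleotide reports Tdp1 activity: intact substrate bridges AlphaScreen beads, while cleavage leaves a 3' phosphate and drops signal. All incubations at room temperature.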
TDP1 cell CPT: DT40-hTDP1 cell growth loss with CPT. actives 12% (n = 420,000). AID 686979. chicken DT40 Tdp1-/-;hTDP1 cells + 20 nM CPT, ATP luminescence, 48 h. Potency, µM (top dose mostly 46.2 µM), inactives show top-dose activity change, negative = growth inhibition, hits mostly inhibitors; also: potency is read from the fitted curve at half-maximal effect; % is scaled to controls: 0 for no effect and ±100 for the full control effect; nearly all actives have a fitted effect of over 55% in size
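Cell growth measured by CellTiter-Glo luminescence after a minimum 48 h, 37 C compound exposure with 20 nM CPT in Tdp1-knockout DT40 cells stably expressing hTDP1, seeded 400/well; qHTS titration format.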
IL1B secr inh: inhibitors of inflammasome signaling (IL-1 beta secretion); THP-1 LPS/ATP IL-1B secretion, AlphaLISA, 16 h; stronger effect = lower value; activity change, % at 57.5 µM; actives 4.7% (n = 360,000); in the data active = activity change below about -50%; inconclusive = mostly about -30% to -49%; also: % is scaled to controls: 0 for no effect and ±100 for the full control effect
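THP-1 cells pretreated 1 hr with compounds (up to 57.5 uM final), then stimulated with LPS (250 ng/mL final) plus ATP (1.25 mM final); secreted IL-1B measured by AlphaLISA after 16 hr, decreased signal indicating inhibition.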
HepG2 tox: kills HepG2 cells in TGF-b inhibitor counter-screen; HepG2 CAGA-GFP viability, ATP luminescence, 18 h; Potency, µM (highest dose often 46.1 µM), for the others: at the top dose activity change, negative = cytotoxicity, most hits filed as cytotoxic; actives 0.76% (n = 410,000); AID 588856; also: potency is read from the fitted curve at half-maximal effect
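HepG2 CAGA-GFP cells (1000/well, DMEM with 1% FBS) received compound, then TGF-beta at 500 pg/mL final, and were incubated 18 hours at 37 degrees C. Viability was read by CellTiter-Glo luminescence. Media-only wells were set as complete cell-killing and DMSO as no toxicity.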
TDP1 cell noCPT: qHTS for Inhibitors of human tyrosyl-DNA phosphodiesterase 1 (TDP1): qHTS in cells in absence of CPT | DT40 Tdp1-/- hTDP1 cells, no CPT, ATP luminescence, 48 h | Potency, µM (series often up to 46.2 µM), inactives show top-dose activity change, negative = growth inhibition, hits mostly inhibitors | actives 15% (n = 420,000) | AID 686978, 2013; also: potency is read from the fitted curve at half-maximal effect; % is scaled to controls: 0 for no effect and ±100 for the full control effect; nearly all actives have a fitted effect of over 55% in size
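Compound effects on proliferation are scored in DT40 Tdp1-/-;hTDP1 cells in the absence of CPT. ATP levels (CellTiter-Glo luminescence) are recorded after a ≥48 hr, 37 °C incubation.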
Numbers without * were called inactive; [ ] = dose if it differs, or a comment. An excerpt weighted towards active compounds, which were near 19% of everything screened. Unless noted, calls follow the shape of the dose curve; as a rule, active = well fitted curve in the direction sought with a large enough effect; inconclusive = small, poorly fitted or top-dose-only effect, or another doubt; inactive = no such curve, though single readings can be large; an effect the other way counts as inactive or inconclusive.

Cc1cc(C)cc(NC(=O)c2ccc([N+](=O)[O-])o2)c1 was read as TGFb inhibitor 11.2µM*, TDP1 block 0.0%, TDP1 cell CPT 7.31µM*, IL1B secr inh -96.1*, HepG2 tox 12.6µM* and TDP1 cell noCPT 6.51µM*.
`O=C(Nc1cccc(C(=O)Nc2ccc(Cl)cn2)c1)c1ccccc1` gave TGFb inhibitor 12.1%, TDP1 block -0.7%, TDP1 cell CPT inconclusive, IL1B secr inh inconclusive, HepG2 tox -1.2% and TDP1 cell noCPT -18.5%.
For Cc1ccc(C)c(NC(=O)CSc2nc3nccnc3c(=O)n2CCc2c[nH]c3ccccc23)c1 the results were TGFb inhibitor -37.7%, TDP1 block 5.2%, TDP1 cell CPT 11.6µM*, HepG2 tox -20.2% and TDP1 cell noCPT 11.6µM*.
Screening CCOc1cccc(C(=O)Nc2ccc(S(=O)(=O)N(Cc3ccccc3)c3ccccc3)cc2)c1 returned TGFb inhibitor -1.0%, TDP1 block -1.6%, TDP1 cell CPT inconclusive, HepG2 tox 0.4% and TDP1 cell noCPT 2.31µM*.
Screening N#Cc1ccc(S(=O)(=O)NC2CCCCNC2=O)cc1 (centres undefined) returned TGFb inhibitor 0.1%, TDP1 cell CPT 15.8%, IL1B secr inh 3.9, HepG2 tox 20.1% and TDP1 cell noCPT -2.8%.
Screening COC(=O)[C@H](C)NC(=O)c1cc2c(cn1)[nH]c1ccccc12 returned TGFb inhibitor 0.9%, TDP1 cell CPT 18.4µM*, IL1B secr inh -85.5*, HepG2 tox -42.0% and TDP1 cell noCPT 18.4µM*.
Screening Cc1cccc(N(CC(O)CON=C2c3ccccc3-c3ccccc32)S(C)(=O)=O)c1 (centres undefined) returned TGFb inhibitor inconclusive, TDP1 block 0.9%, TDP1 cell CPT inconclusive, IL1B secr inh inconclusive, HepG2 tox -93.6% and TDP1 cell noCPT inconclusive.
For CCC1(C)Cc2ccccc2-c2nc(NCCCO)n(C)c(=O)c21 (centres undefined) the results were TGFb inhibitor -29.8%, TDP1 block -2.6%, TDP1 cell CPT inconclusive, IL1B secr inh -7.6, HepG2 tox -14.1% and TDP1 cell noCPT inconclusive.
For N/C(=N\c1nc2ccccc2o1)NC(=O)c1ccccc1NC(=O)c1ccccc1 the results were TGFb inhibitor -6.3%, TDP1 block 6.6%, TDP1 cell CPT 5.17µM*, IL1B secr inh 6.1, HepG2 tox -24.5% and TDP1 cell noCPT 3.66µM*.
For Cc1cccc(OCCOC(=O)c2c(-c3ccccc3)noc2C)c1 the results were TGFb inhibitor -22.5%, TDP1 cell CPT inconclusive, IL1B secr inh 33.2, HepG2 tox -6.4% and TDP1 cell noCPT 23.1µM*.
`CCN(CC)CCCNC(=O)c1ccc(OCC(=O)Nc2ccccc2C(F)(F)F)c(OC)c1` gave TGFb inhibitor -13.8%, TDP1 block 5.8%, TDP1 cell CPT inconclusive, IL1B secr inh -62.0*, HepG2 tox -37.9% and TDP1 cell noCPT inconclusive.
Screening CC1=C(C#N)C(c2ccoc2)C(C(=O)OCc2ccccc2)=C(N)S1 (centres undefined) returned TGFb inhibitor inconclusive, TDP1 block 1.0%, TDP1 cell CPT -26.3%, IL1B secr inh -12.9, HepG2 tox -24.6% and TDP1 cell noCPT 25.9µM*.
`CN(C)C(=O)CCc1ccc2c3c([nH]c2c1)[C@]1(C)[C@@H](C(=O)N2CCCCC2)C[C@H](CC(=O)NCCCn2ccnc2)C(=O)N1CC3` gave TGFb inhibitor 1.8%, TDP1 block 0.3%[56.1 µM], TDP1 cell CPT 3.8%, IL1B secr inh -19.2, HepG2 tox -3.3% and TDP1 cell noCPT -5.5%.
Screening COc1ccc(Nc2nc(-c3cccc(OC)c3O)nc3ccccc23)cc1 returned TGFb inhibitor -22.4%, TDP1 cell CPT inconclusive, IL1B secr inh -7.3, HepG2 tox -6.6% and TDP1 cell noCPT 16.4µM*.
Screening Cn1ccc(C(=O)NC(=S)Nc2ccc([N+](=O)[O-])cc2O)n1 returned TGFb inhibitor 0.5%, TDP1 block 6.2%, TDP1 cell CPT -6.6%, IL1B secr inh -12.8, HepG2 tox -2.5% and TDP1 cell noCPT -5.2%.
